The values that follow come from the supplement of paper PMC3545927.

The assay deals with furin, P09958. As to the kind of experiment: furin cleavage Z-score vs untreated control; higher = more cleavage, active = 3.5 or more, inactive = 1 or less, 8 variable residues between constant flanks. The gist of the method: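 The cleavage Z-score was derived for purified furin acting on 8-mer peptides held on magnetic beads and fused to a cDNA oligonucleotide. Digests lasted 7.5, 15 or 30 min at 1:10 enzyme:substrate in 50 mM HEPES pH 7.5 with CaCl2 and NaCl. Sequencing counts of released DNA, log-transformed against furin-free reactions, were lowess-adjusted and scaled by median absolute deviation.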

Some of the results follow. No count for the full screen is at hand.

furin, P09958, sequence (P09958 whole entry, the tested form may be a part): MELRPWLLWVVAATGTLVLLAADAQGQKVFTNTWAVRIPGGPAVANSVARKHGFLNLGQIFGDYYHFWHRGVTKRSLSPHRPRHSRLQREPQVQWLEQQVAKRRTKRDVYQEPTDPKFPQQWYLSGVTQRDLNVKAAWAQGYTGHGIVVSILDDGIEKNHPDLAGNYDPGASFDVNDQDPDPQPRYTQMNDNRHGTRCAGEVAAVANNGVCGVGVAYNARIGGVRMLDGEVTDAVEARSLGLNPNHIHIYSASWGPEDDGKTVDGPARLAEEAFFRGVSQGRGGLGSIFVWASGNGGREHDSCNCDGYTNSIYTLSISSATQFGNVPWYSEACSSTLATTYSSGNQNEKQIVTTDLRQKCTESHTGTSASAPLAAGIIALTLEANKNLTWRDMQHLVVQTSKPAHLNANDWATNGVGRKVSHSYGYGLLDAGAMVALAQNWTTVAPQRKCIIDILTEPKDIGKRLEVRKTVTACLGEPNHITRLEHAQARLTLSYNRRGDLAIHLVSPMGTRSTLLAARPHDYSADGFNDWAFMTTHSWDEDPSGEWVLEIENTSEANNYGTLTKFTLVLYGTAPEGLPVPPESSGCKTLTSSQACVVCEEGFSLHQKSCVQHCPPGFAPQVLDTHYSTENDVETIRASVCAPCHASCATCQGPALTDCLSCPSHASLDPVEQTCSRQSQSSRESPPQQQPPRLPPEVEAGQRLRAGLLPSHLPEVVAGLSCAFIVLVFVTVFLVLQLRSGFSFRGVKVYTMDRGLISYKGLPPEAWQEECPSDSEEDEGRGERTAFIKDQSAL

In the case of CAPAIASLMAAGNASASA [HC1053], the “furin cleavage Z-score” value (7.5 min) is -0.244 (inactive), the “furin cleavage Z-score” value (15 min) amounted to 1.04 and the “furin cleavage Z-score” value (30 min) is 0.347 (inactive).

Turning to CAFVPCHRPSAGNASASA [HC2307], the “furin cleavage Z-score” value is -1.81 (inactive) (7.5 min), 0.496 (inactive) (15 min) and 0.113 (inactive) (30 min).

In the case of CALHEYPVGSAGNASASA [HC1236], the “furin cleavage Z-score” value is, setting by setting: (7.5 min) -0.438 (inactive); (15 min) -0.864 (inactive); (30 min) -0.00108 (inactive).

Take CAEERARAKWAGNASASA [EK3]: the “furin cleavage Z-score” value was 0.379 (inactive) (7.5 min), 1.71 (15 min) and -0.287 (inactive) (30 min).

As for CAEVVTSTWVAGNASASA [HC136], the “furin cleavage Z-score” value by setting is: (7.5 min) 0.215 (inactive); (15 min) -1.42 (inactive); (30 min) -0.55 (inactive).

Regarding CAVVCDSMSYAGNASASA [HC92], the “furin cleavage Z-score” value (7.5 min) was -1.45 (inactive), the “furin cleavage Z-score” value (15 min) was 0.971 (inactive) and the “furin cleavage Z-score” value (30 min) is -0.149 (inactive).

As for CAHARKAVTHAGNASASA [HC1426], the “furin cleavage Z-score” value is -1.35 (inactive) (7.5 min), -0.868 (inactive) (15 min) and 0.178 (inactive) (30 min).

Consider CAEPEPDVAVAGNASASA [HC1242], for which the “furin cleavage Z-score” value by setting is: (7.5 min) -1.24 (inactive); (15 min) -1.89 (inactive); (30 min) 0.391 (inactive).

CARVARFVTHAGNASASA [FS-1798]: the “furin cleavage Z-score” value by setting is: (7.5 min) 0.861 (inactive); (15 min) 1.96; (30 min) 4.55 (active).

CAFTTLPALSAGNASASA [HC500]: the “furin cleavage Z-score” value runs as follows: (7.5 min) 1.12; (15 min) -0.632 (inactive); (30 min) 1.28.

Consider CARVARFATSAGNASASA [FS-2529], for which the “furin cleavage Z-score” value (7.5 min) was 2.89, the “furin cleavage Z-score” value (15 min) is 4.14 (active) and the “furin cleavage Z-score” value (30 min) was 5.25 (active).

For the sequence CARVSRFVTWAGNASASA [FS-1804], the “furin cleavage Z-score” value was 0.465 (inactive) (7.5 min), 2.02 (15 min) and 2.57 (30 min).

CARVARDVAVAGNASASA [FS-3113]: the “furin cleavage Z-score” value reads like this: (7.5 min) 9.5 (active); (15 min) 11.7 (active); (30 min) 9.58 (active).

With CARFYRPVAVAGNASASA [FS-2670], the “furin cleavage Z-score” value by setting is: (7.5 min) -2.66 (inactive); (15 min) -1.03 (inactive); (30 min) -2.39 (inactive).

On to CARVARAMSIAGNASASA [FS-1797], for which the “furin cleavage Z-score” value is -0.644 (inactive) (7.5 min), 0.561 (inactive) (15 min) and 2.57 (30 min).

As to CAEYTTPCSGAGNASASA [HC1969], the “furin cleavage Z-score” value was -0.151 (inactive) (7.5 min), -0.366 (inactive) (15 min) and -0.644 (inactive) (30 min).

Regarding CAWFCLLLLAAGNASASA [HC1657], the “furin cleavage Z-score” value by setting is: (7.5 min) -0.863 (inactive); (15 min) -0.454 (inactive); (30 min) -2.53 (inactive).

For CACREVPCHRAGNASASA [HC2440], the “furin cleavage Z-score” value (7.5 min) is -0.508 (inactive), the “furin cleavage Z-score” value (15 min) is -2.04 (inactive) and the “furin cleavage Z-score” value (30 min) is -1.44 (inactive).

For the sequence CATVLDQAETAGNASASA [HC826], the “furin cleavage Z-score” value (7.5 min) came out at 1.14, the “furin cleavage Z-score” value (15 min) is 0.395 (inactive) and the “furin cleavage Z-score” value (30 min) is -0.728 (inactive).

As to CAPRRRKGRNAGNASASA [FS-1473], the “furin cleavage Z-score” value is 10.1 (active) (7.5 min), 11.5 (active) (15 min) and 9.35 (active) (30 min).

As to CASIRRQKREAGNASASA [FS-563], the “furin cleavage Z-score” value (7.5 min) was 11.3 (active), the “furin cleavage Z-score” value (15 min) was 10.3 (active) and the “furin cleavage Z-score” value (30 min) is 8.38 (active).

For the sequence CAAKRRQKREAGNASASA [FS-1110], the “furin cleavage Z-score” value was 12.9 (active) (7.5 min), 13 (active) (15 min) and 8.62 (active) (30 min).

For CATVRRQKREAGNASASA [FS-1175], the “furin cleavage Z-score” value is, setting by setting: (7.5 min) 12.4 (active); (15 min) 13.7 (active); (30 min) 9.11 (active).

For the sequence CAWRQEMGGNAGNASASA [HC1277], the “furin cleavage Z-score” value (7.5 min) is 0.884 (inactive), the “furin cleavage Z-score” value (15 min) was -0.41 (inactive) and the “furin cleavage Z-score” value (30 min) is 1.35.

With CASERSQPRGAGNASASA [HC187], the “furin cleavage Z-score” value reads like this: (7.5 min) 0.546 (inactive); (15 min) 0.429 (inactive); (30 min) 0.503 (inactive).

Turning to CAQTNWQKLEAGNASASA [HC1036], the “furin cleavage Z-score” value is 0.636 (inactive) (7.5 min), -0.515 (inactive) (15 min) and -0.384 (inactive) (30 min).

On to CAYFSMVGNWAGNASASA [HC341], for which the “furin cleavage Z-score” value was -0.31 (inactive) (7.5 min), -0.533 (inactive) (15 min) and -2.31 (inactive) (30 min).

CAVLSRQKREAGNASASA [FS-206]: the “furin cleavage Z-score” value runs as follows: (7.5 min) 11.7 (active); (15 min) 9.59 (active); (30 min) 8.73 (active).

With CACKPLLREEAGNASASA [HC1229], the “furin cleavage Z-score” value (7.5 min) was -2.56 (inactive), the “furin cleavage Z-score” value (15 min) was 0.033 (inactive) and the “furin cleavage Z-score” value (30 min) is 0.531 (inactive).

For the sequence CAPRRHWTTQAGNASASA [HC308], the “furin cleavage Z-score” value (7.5 min) was 0.172 (inactive), the “furin cleavage Z-score” value (15 min) was -0.306 (inactive) and the “furin cleavage Z-score” value (30 min) was 0.325 (inactive).

With CAPRRRQQREAGNASASA [FS-1551], the “furin cleavage Z-score” value is, setting by setting: (7.5 min) 6.3 (active); (15 min) 4.83 (active); (30 min) 5.13 (active).

In the case of CAVLSDFKTWAGNASASA [HC1154], the “furin cleavage Z-score” value (7.5 min) is -0.128 (inactive), the “furin cleavage Z-score” value (15 min) was -0.333 (inactive) and the “furin cleavage Z-score” value (30 min) was -0.963 (inactive).

Take CATTPCAGSWAGNASASA [HC61]: the “furin cleavage Z-score” value is -1.21 (inactive) (7.5 min), 0.988 (inactive) (15 min) and 1.04 (30 min).

Consider CASFDPLVAEAGNASASA [HC1288], for which the “furin cleavage Z-score” value is, setting by setting: (7.5 min) -1.29 (inactive); (15 min) -0.652 (inactive); (30 min) 0.659 (inactive).

As to CACAVRHMRSAGNASASA [FS-1513], the “furin cleavage Z-score” value (7.5 min) was 0.659 (inactive), the “furin cleavage Z-score” value (15 min) was 0.712 (inactive) and the “furin cleavage Z-score” value (30 min) came to 1.2.

CAWLERTMRSAGNASASA [FS-108]: the “furin cleavage Z-score” value runs as follows: (7.5 min) 4.21 (active); (15 min) 5.66 (active); (30 min) 4.38 (active).

Take CAEARRTMRSAGNASASA [FS-228]: the “furin cleavage Z-score” value runs as follows: (7.5 min) 6.84 (active); (15 min) 6.18 (active); (30 min) 7.34 (active).

As for CALEVVTSTWAGNASASA [HC987], the “furin cleavage Z-score” value by setting is: (7.5 min) 0.41 (inactive); (15 min) 0.551 (inactive); (30 min) 1.7.

As for CAEVVTSTWAAGNASASA [HC2243], the “furin cleavage Z-score” value runs as follows: (7.5 min) -0.622 (inactive); (15 min) 0.588 (inactive); (30 min) -0.814 (inactive).

Turning to CAVVCCSMIYAGNASASA [HC2064], the “furin cleavage Z-score” value by setting is: (7.5 min) -0.191 (inactive); (15 min) -0.994 (inactive); (30 min) 0.202 (inactive).

As to CAGSPPSVASAGNASASA [HC1257], the “furin cleavage Z-score” value is -0.959 (inactive) (7.5 min), -1.08 (inactive) (15 min) and 0.309 (inactive) (30 min).

With CACVRRSPCAAGNASASA [FS-2118], the “furin cleavage Z-score” value was -0.381 (inactive) (7.5 min), -1.71 (inactive) (15 min) and -0.39 (inactive) (30 min).

On to CACFRKHPDAAGNASASA [HC453], for which the “furin cleavage Z-score” value was -1.37 (inactive) (7.5 min), -1.46 (inactive) (15 min) and -0.48 (inactive) (30 min).

Turning to CARWRRTKGAAGNASASA [FS-1873], the “furin cleavage Z-score” value was -0.133 (inactive) (7.5 min), -1.53 (inactive) (15 min) and -0.0248 (inactive) (30 min).

For CAGSSRRFRAAGNASASA [FS-1003], the “furin cleavage Z-score” value is -0.163 (inactive) (7.5 min), 1.3 (15 min) and 2.13 (30 min).

With CAGSPRSKRAAGNASASA [FS-788], the “furin cleavage Z-score” value was 11.2 (active) (7.5 min), 9.92 (active) (15 min) and 8.49 (active) (30 min).

On to CACFRRSKRAAGNASASA [FS-1514], for which the “furin cleavage Z-score” value (7.5 min) is 9.65 (active), the “furin cleavage Z-score” value (15 min) was 9.01 (active) and the “furin cleavage Z-score” value (30 min) is 6.16 (active).

For the sequence CARWRRSKRAAGNASASA [FS-959], the “furin cleavage Z-score” value (7.5 min) is 11.1 (active), the “furin cleavage Z-score” value (15 min) was 11.6 (active) and the “furin cleavage Z-score” value (30 min) was 8.46 (active).
